Measurements reported in PubChem BioAssay (NCI).
This is part of a sample that, as a whole, favours compounds with a hit. Of some 83,000 tested, about 20% had one in any assay.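 Values shown are percent growth following 48 h exposure of cells in 96-well plates to a single concentration of compound; below 10 was considered active.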 A number with no mark means an inactive call. The source made the active and inactive calls.

The compounds below were run on SF-295 CNS (assay: NCI-60 one-dose screen, 48 h (100 = growth as untreated, 0 = no growth, -100 = all killed)). Details: 10 µM unless noted.
Work on `O=C1Nc2ccc(Br)cc2/C1=N\c1nnc(-c2ccc(Cl)cc2)o1` yielded a growth of 75.1%.
With `C#C[C@]1(O)CC[C@H]2[C@@H]3CC=C4c5sc(Nc6cccc(C)n6)nc5CC[C@]4(C)[C@H]3CC[C@@]21C` the growth was -70.4% (active).
In the case of `CS(=O)(=O)c1ccc2c(c1)c1c(n2Cc2ccc(Cl)cc2)CCCC1`, the growth is reported as 67%.
In the case of `COc1ccc(-c2nnc(/N=C3/C(=O)Nc4ccc(Br)cc43)o2)cc1`, the growth is reported as 99.2%.
`COc1ccc(S(=O)(=O)n2cc(C=O)c3ccccc32)c(OC)c1` gave a growth of 99.9%.
`O=C1c2c(c3c4cccnc4[nH]c3c3ccc4ccccc4c23)C(=O)N1CCN1CCOCC1` gave a growth of 51.4%.
Compound `COc1ccc(NC2=C(Cl)C(=O)C(C)=C(C)C2=O)cc1` has a growth of 100%.
With `COc1ccc(-c2cc(-c3ccc(Cl)cc3)nc3nc(N)nn23)cc1` the growth was 97.3%.
`C#C[C@]1(O)CC[C@H]2[C@@H]3CC=C4c5sc(Nc6nc(C)cc(OC)n6)nc5CC[C@]4(C)[C@H]3CC[C@@]21C` was tested, and the growth was -60% (active).
`COc1ccc(/C=C/C(=O)c2nnn(-c3ccc(C(=O)O)cc3)c2C)cc1OC` gave a growth of 103%.
For `COc1cc(O)c2c(c1)/C=C/C[C@H](O)[C@H](O)C(=O)/C=C\C[C@H](C)OC2=O`, the growth was 60.2%.
For `COc1ccccc1/C=C/C(=O)c1nnn(-c2ccc(C(=O)O)cc2)c1C`, the growth was 100%.
`O=S(=O)(Nc1ccc(C2CC2)cc1)c1ccc(-c2cnc(C3CC3)o2)cc1` showed a growth of 49.4%.
For `COc1cc(/C=N/Nc2ccnc3cc(Cl)ccc23)cc(OC)c1O`, the growth was -80.3% (active).
`COc1ccc(-c2nc(SCC(C)C)nc(N/N=C\c3cccc([N+](=O)[O-])c3)c2C#N)cc1` was tested, and the growth was 52.7%.
`CCCCCCNC(=O)Oc1ccc(/C(=C(\C)c2ccc(OC)cc2)c2ccc(OCCN(C)C)cc2)cc1` was tested, and the growth was 80.8%.
For `CCCCSc1nnc(-c2ccc(-c3ccc(Cl)cc3)nc2C)o1`, the growth was 96.8%.
Compound `CC(C)c1nn(-c2ccccc2)c(N2CCCCC2)c1/C=N/NC(N)=S` has a growth of 77.6%.
With `C#C[C@]1(O)CC[C@H]2[C@@H]3CC=C4c5sc(Nc6ccc(OC)nc6)nc5CC[C@]4(C)[C@H]3CC[C@@]21C` the growth was -29.7% (active).
Compound `COc1cc(-c2noc(C[C@@H](NC(=O)OCc3ccccc3)C(C)C)n2)cc(OC)c1OC` has a growth of 105%.
For `COc1ccc(-c2ccc3c4c(cccc24)C(=O)N(N2C(=O)c4cccc5cccc(c45)C2=O)C3=O)cc1`, the growth was 105%.
Work on `Cc1nn(-c2ccc(Br)cc2)c2nc(CCl)[nH]c(=O)c12` yielded a growth of 100%.
`CN1CCN(c2ccc(C(=O)Nc3cccc(-c4cn(-c5ccc(S(N)(=O)=O)cc5)nn4)c3)cc2C(F)(F)F)CC1` showed a growth of 90.4%.
`COc1ccc(Cn2cc3c(c2-c2ccccc2)CCCc2cnoc2-3)cc1[N+](=O)[O-]` was tested, and the growth was 69.5%.
For `NS(=O)(=O)Oc1ccc2nc(Nc3ccc(F)c(F)c3)ccc2c1`, the growth was 82.8%.
Work on `O=C1c2c(c3c4cc(Br)ccc4[nH]c3c3ccc4ccccc4c23)C(=O)N1CCN1CCNCC1` yielded a growth of 73.6%.
`CC1CCN(S(=O)(=O)c2ncsc2-c2ccccc2)CC1` gave a growth of 30.7%.
In the case of `O=C1NC(=O)c2c1c1c3ccccc3ccc1c1[nH]c3ccccc3c21`, the growth is reported as 3.01% (active).
Work on `COc1cc([C@H]2OC[C@H]3[C@@H]2CO[C@@H]3c2ccc(O)c(OC)c2)ccc1O` yielded a growth of 108%.
`CCN(CC)CCN1C(=O)c2c(c3c4cc(Br)ccc4[nH]c3c3ccc4ccccc4c23)C1=O` was tested, and the growth was -89% (active).
With `CC(C)=CCC[C@](C)(O)[C@H]1CC[C@]2(C)[C@@H]1CC[C@@H]1[C@@]3(C)CCC(NC(=O)c4ccccc4C(=O)O)C(C)(C)[C@@H]3CC[C@]12C` (stereo partly drawn) the growth was 100%.
For `Clc1ccc(-c2csc(N/N=C/c3nc4ccccc4n3C3CC3)n2)cc1`, the growth was 96.5%.
Compound `Cc1ccc(-c2csc(N/N=C/c3nc4ccccc4n3C3CC3)n2)cc1` has a growth of 96.8%.
`C#C[C@]1(O)CC[C@H]2[C@@H]3CC=C4c5sc(-c6ccccn6)nc5CC[C@]4(C)[C@H]3CC[C@@]21C` was tested, and the growth was -37.3% (active).
Compound `O=C1c2c(c3c4cccnc4[nH]c3c3ccc4ccccc4c23)C(=O)N1CCN1CCNCC1` has a growth of 84.2%.
`O=C1c2c(c3c4cccnc4[nH]c3c3ccc4ccccc4c23)C(=O)N1CCN1CCCCC1` showed a growth of 28.5%.
With `COc1ccc(-c2nc(SCCC(C)C)nc(N/N=C\c3ccc(O)cc3)c2C#N)cc1` the growth was 91.6%.
In the case of `CN(C)C(=O)C1=NC(CO)C(=O)N(c2ccc(Cl)cc2)N1` (stereo not drawn), the growth is reported as 103%.
